# Assay results reported in PubChem BioAssay AID588350 (The Scripps Research Institute Molecular Screening Center, 2011).
# Screen size: about 1,900 compounds; about 1,200 (63%) were called active.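 The calls were made as follows: active = mean activation above the mean of solvent-only control wells plus 3 SD (cut at about 22% in these data); inactive = the rest.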 So high a share suggests a set chosen from earlier hits. Not all results are given here.
# Test: frataxin GAA30 reporter activation – cell-based, luminescence, HEK293, lucGAA30, triplicate, counter-screen for GAA850 frataxin promoter activator project, confirmation (AID 588350);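 also: counterscreen of GAA850 promoter hits where activity marks nonselective or luminescence artifacts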
# Conditions: HEK293 lucGAA30 FXN promoter luciferase, 24 h; at 6 µM; active compounds read high; DMSO = 0%, 5 µM ipriflavone = 100%
row,Compound,activation
1,CCCCNC(=O)N(O)C1N(/N=C/c2ccccc2O)C(=S)SC1(C)C (stereo not given),26.7% (active)
2,CCC(=O)NC(=Nc1nc2ccccc2s1)NC(=O)CC,129% (active)
3,COc1ccc(N(CCC#N)S(=O)(=O)c2ccc(Cl)cc2)cc1,11.8% (inactive)
4,CC(Sc1nc2c([nH]c3ccccc32)c(=O)n1C)c1ccccc1 (stereo not given),22.8% (active)
5,COc1ccccc1C1=Nc2cccc3cccc(c23)N1,15.9% (inactive)
6,Nc1ccc(C(=O)Nc2ccccc2N)cc1,54.8% (active)
7,N#CCSc1nc2ccccc2c(=O)n1-c1ccccc1,16.1% (inactive)
8,CC1CCc2sc3nc(N4CCN(CCO)CC4)n4ncnc4c3c2C1 (stereo not given),61.1% (active)
9,C[C@@]12C(=O)N(c3cccc(Br)c3)C(=O)N1[C@H](c1ccc(Cl)cc1)[C@@H]1C(=O)N(C3CCCCC3)C(=O)[C@@H]12,0.25% (inactive)
10,COC(=O)c1ccc(CSc2nc3ccccc3c(=O)n2-c2cccc(OC)c2)o1,19.9% (inactive)
11,Cn1c(CCN2CCCCCC2)nc2cc(NC(=O)Nc3ccccc3)ccc21,122% (active)
12,N#Cc1c(N)nc2c3c(sc(=N)c2c1N)NC(=O)CC3c1ccccc1Cl (stereo not given),25.4% (active)
13,COCCn1c(=NC(=O)c2ccccc2[N+](=O)[O-])sc2cc(S(C)(=O)=O)ccc21,51.5% (active)
14,Oc1ccccc1-c1cc(-c2ccc(Cl)cc2)n[nH]1,124% (active)
15,Cc1noc(C)c1-c1ccc2ncnc(NC(C)c3ccco3)c2c1 (stereo not given),40.9% (active)
16,Fc1ccc2nc(N3CCCCC3)sc2c1,95.9% (active)
17,O=C(Nc1ccc2c(c1)OCCO2)c1cnccn1,87.7% (active)
18,CN1C(=O)/C(=C\c2cc(Br)cs2)c2ccccc21,102% (active)
19,COc1ccc(-c2csc(Nc3ccc(O)cc3)n2)cc1,107% (active)
20,O=C1[C@H]2[C@@H](c3ccc(F)cc3)N3C(=O)N(c4ccc(C(F)(F)F)cc4)C(=O)[C@@]3(Cc3ccccc3)[C@H]2C(=O)N1C1CCCCC1,26.3% (active)

row,Compound,activation
1,CN(C)S(=O)(=O)c1ccc2oc(SCC(=O)Nc3ccccc3F)nc2c1,127% (active)
2,Cc1cc(C)n2nc(CNS(=O)(=O)c3c(F)c(F)c(F)c(F)c3F)nc2n1,21.4% (inactive)
3,CN(C)C(=S)N=c1ssc(=S)n1Cc1ccco1,12.5% (inactive)
4,COc1ccc(NC(=O)CSc2nc(SC)ns2)c(OC)c1,119% (active)
5,CC(C)CCC(C)NC(=O)c1ccc2nccnc2c1 (stereo not given),77% (active)
6,O=C(COc1ccc(Cl)cc1Cl)NCCCNC(=O)c1cnccn1,11.8% (inactive)
7,O=C(CC1NCCc2ccccc21)Nc1cccc(Cl)c1 (stereo not given),69% (active)
8,O=C(N/N=C/C=C/c1ccco1)c1cccs1,82.6% (active)
9,Cc1ccc(-n2c(C)cc(/C=C(\C#N)C(=O)NCC3CCCO3)c2C)cc1 (stereo not given),110% (active)
10,Cc1nnc(Sc2nc3c(c(=O)[nH]c(=O)n3C)n2Cc2ccccc2)s1,12.3% (inactive)
11,O=c1[nH]cnc2c1c(-c1ccccc1)cn2-c1ccc(F)cc1,11.4% (inactive)
12,COc1ccc(-c2csc(Cc3nc(O)cs3)n2)cc1,-53.3% (inactive)
13,CCOC(=O)c1cc2c(=O)n3ccccc3nc2n(CC(C)C)c1=NC(=O)c1c(-c2c(F)cccc2Cl)noc1C,-0.82% (inactive)
14,CC[C@]1(C(=O)OC)[C@H]2C(=O)N(Cc3ccccc3)C(=O)[C@H]2[C@H]2CN=C(SCc3ccc(C#N)cc3)N21,23.6% (active)
15,O=C1N=C(N2CCCC2)S/C1=C\c1cccc(Br)c1,60.8% (active)
16,CCN(C[C@H]1N[C@@](CC)(C(=O)OC)[C@H]2C(=O)N(Cc3ccccc3)C(=O)[C@@H]12)S(=O)(=O)c1ccc(C(F)(F)F)cc1,22.6% (active)
17,CCOC(=O)c1cc2cc(C)ccc2[nH]1,74.2% (active)
18,CCCCCOc1ccc(CSC2=NCCN2)cc1[N+](=O)[O-],79.1% (active)
19,CC1(C(=O)N/N=C/c2cc3c(cc2Br)OCO3)CC1(Br)Br (stereo not given),30.7% (active)
20,O=C(NC1CCCC1)c1cc(-c2ccccc2)on1,161% (active)

row,Compound,activation
1,O=C(CSc1cccc2cccnc12)N/N=C/c1cccnc1,-15.3% (inactive)
2,CN(C(=O)c1cc2c(=O)n3ccccc3nc2s1)C1CCCCC1,116% (active)
3,N#CC1=C(SCc2ccc(C#N)cc2)N=C(N)C(c2nc(-c3ccccc3)cs2)C12CCCCC2 (stereo not given),2.61% (inactive)
4,CCc1ccc(N(C(=O)c2csnn2)C(C(=O)NC2CCCCC2)c2ccncc2)cc1 (stereo not given),26.5% (active)
5,COc1ccc(-n2cc(-c3ccccc3)c3c(=S)nc[nH]c32)cc1,15.8% (inactive)
6,CC1(Cc2cccc(C#N)c2)C(=O)Nc2ccc(-c3cccc(C(F)(F)F)c3)cc21 (stereo not given),10.6% (inactive)
7,Cc1nc(-c2ccc(F)cc2)c(CC(=O)Nc2cc(S(=O)(=O)N3CCCCC3)ccc2C)s1,16.7% (inactive)
8,Cc1ccccc1Nc1c([N+](=O)[O-])ccc2nonc12,29.2% (active)
9,CC(C)c1cc(C(=O)N/N=C/C(Br)=C/c2ccccc2)n[nH]1,-1.66% (inactive)
10,Cc1cc(C(=O)N/N=C\C(Br)=C\c2ccccc2)c(C)o1,58.9% (active)
11,Cc1c(-c2ccccc2)nc(N)c(C#N)c1-c1cccs1,23.3% (active)
12,CNc1nc(Nc2ccc(C)c(Cl)c2)nc(N)c1[N+](=O)[O-],159% (active)
13,Cc1cc(C)nc(S/C=C/C(=O)c2ccccc2)n1,-58.6% (inactive)
14,CC[C@@]12C(=O)N(c3ccccc3)C(=O)N1[C@H](c1ccc(Br)cc1)[C@@H]1C(=O)N(C(C)(C)C)C(=O)[C@@H]12,21.7% (inactive)
15,CC1(C(=O)NCc2cccc3ccccc23)CCN1Cc1ccc(-c2ccccc2)o1 (stereo not given),24.2% (active)
16,Cc1cc(=O)oc(C)c1C(=O)NCc1ccc(F)cc1,14.5% (inactive)
17,CC(C)(C)C(=O)c1cnc(Nc2ccccc2)s1,126% (active)
18,COc1cccc(Nc2nc(N)c([N+](=O)[O-])c(NCc3ccco3)n2)c1,42% (active)
19,O=c1oc2ccccc2cc1-c1csc(Nc2ccc(O)cc2)n1,148% (active)
20,COc1ccc(Cl)cc1NC(=O)CN(C)C(=O)CCCc1c[nH]c2ccccc12,16.9% (inactive)
